Assay outcomes (PubChem)
An excerpt weighted towards active compounds, which were near 2.2% of everything screened.
Ba/F3 V617F tox: loss of viability in JAK2V617F-driven Ba/F3 cells | inhibition, % at 5.6 µM | AID 1446 | 1.1% of 220,000 active | Ba/F3 EpoR-JAK2V617F viability, ATP luminescence;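 active = inhibition above the campaign mean plus 3 SD over all tested compounds, cut at about 24% in these data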;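 note: cytokine-independent growth of Ba/F3 cells driven by EpoR plus mutant JAK2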
BaF3 tox: counter-screen for JAK2V617F inhibitors: parental Ba/F3 viability inhibitors. inhibition, % at 5.6 µM. 1.1% of 220,000 active. CellTiter-Glo ATP luminescence. AID 1486;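 active = inhibition above a per-campaign cutoff, the mean inhibition of all tested compounds plus 3 SD, cut at about 27% in these data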
aSyn UTR inh: 5' untranslated region of α-synuclein, MLPCN primary screen; alpha-synuclein 5'UTR reporter, inhibitor activity; inhibition, % (tested at 7.5 µM); 0.82% of 300,000 active; AID 1813; in the data active = inhibition above about 60%;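 note: H4 neuroglioblastoma cells stably carrying SNCA 5'UTR luciferase fusion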
APP 5UTR inh: APP translation inhibition; SH-SY5Y APP 5'UTR-luciferase reporter, luminescence; inhibition, % at 2 µM; 0.82% of 190,000 active;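 active = inhibition above a set limit, derived from the sample mean plus 3 SD, cut at about 45% in these data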
KLF5 inh: suppresses KLF5 promoter-driven expression; 0.23% of 290,000 active; inhibition, % at 5 µM; DLD-1 KLF5 promoter-luciferase reporter, luminescence; AID 1700;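 active = inhibition above a per-plate limit of that plate's mean compound inhibition plus 3 SD, cut at about 60% in these data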;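 note: higher means less KLF5 promoter-driven luciferase light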
IEC-6 tox-1: IEC-6 cytotoxicity, counter-screen for KLF5 inhibitors; luminescence viability; inhibition, % at 5 µM; 0.78% of 290,000 active
KLF5 confirm: confirmation of KLF5 inhibitors. shares compounds with KLF5 inh. DLD-1 KLF5 promoter firefly luciferase reporter, luminescence. inhibition, % at 4 µM. 79% of 610 active. AID 1834;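 active = inhibition above a set limit taken from the earlier primary screen, cut at about 63% in these data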
IEC-6 tox-2: kills rat IEC-6 cells in KLF5 counter-screen. shares compounds with KLF5 inh. IEC-6 rat intestinal cells, viability luminescence. inhibition, % at 4 µM. 56% of 610 active. AID 1905; in the data active = inhibition above about 23%;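 note: cells exposed to compounds for 48 hours before viability read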
IEC-6 cytotox cf: confirmation of cytotoxic compounds in rat IEC-6 intestinal epithelial cells | 63% of 1,900 active | shares compounds with IEC-6 tox-1 | AID 1907 | IEC-6 rat intestinal epithelial viability, luminescence | inhibition, % at 5 µM
Hits are given with their value; - = inactive; . = not tested or not shown. Cut-off read from the data, not from the text of the source, unless noted: active = inhibition above about 22%; inactive = the rest.

SMILES | Ba/F3 V617F tox | BaF3 tox | aSyn UTR inh | APP 5UTR inh | KLF5 inh | IEC-6 tox-1 | KLF5 confirm | IEC-6 tox-2 | others
CN1/C(=C/C=C(/C#N)C(N)=O)C(C)(C)c2ccccc21 | 78.5 | 62.4 | - | 68.5 | 68.8 | 47.3 | - | 36.1 | IEC-6 cytotox cf=44.4
COc1cc(-c2nnc3n2N=C(c2ccccc2)CS3)cc(OC)c1OC | 74 | 81 | 63 | 94 | 79 | 77 | 73 | 69 | IEC-6 cytotox cf=67
CN(Cc1c(C(=O)N/N=C/c2cc(F)ccc2F)nnn1-c1nonc1N)C1CCCCC1 | . | . | - | . | - | - | . | .
COc1cc(-c2noc(C)c2/C=C/c2cccc([N+](=O)[O-])c2)cc(OC)c1OC | . | . | 69.2 | . | 64.2 | 79.4 | 79.5 | 54.5 | IEC-6 cytotox cf=53.7
COc1ccc2ccccc2c1/C=N/NC(=O)c1cccc(Br)c1 | - | - | - | - | - | - | . | .
CCCc1ccc(C(=O)O/N=C(\N)c2ccccn2)cc1 | . | . | 71.7 | . | 101.5 | - | 97.3 | -
CC(C)OCCCNC(=O)Cc1ccc(Br)cc1 | - | - | - | - | - | - | . | .
COc1ccc(OC)c(NS(=O)(=O)c2ccc(N3CCCC3=O)cc2)c1 | 79 | 81 | 111 | 96 | 83 | 88 | 83 | 62 | IEC-6 cytotox cf=53
COCCSc1ccccc1C(=O)N1CCN(c2ccccc2OC)CC1 | - | - | - | - | - | - | . | .
CC1CCC(NS(=O)(=O)c2ccc(N3CCCC3=O)cc2)CC1 (configuration not stated) | . | . | - | . | - | - | . | .
NNC(=O)c1[nH]c2ccccc2c1-c1ccccc1 | . | . | 95.7 | . | 81.6 | 95.0 | - | - | IEC-6 cytotox cf=-
COc1cc2nc(SCc3ccc(F)cc3)n(Cc3cccs3)c(=N)c2cc1OC | - | - | - | - | - | - | . | .
COc1cc(O)ccc1/C=N/NC(=O)c1ccc([N+](=O)[O-])cc1 | - | - | - | - | - | - | . | .
Cc1cc2cc(CCNC(=O)CCCc3ccccc3)c(=O)[nH]c2cc1C | . | . | - | . | - | - | . | .
N#Cc1cc(Sc2ccccn2)c(Sc2ccccn2)cc1C#N | - | - | - | - | - | - | . | .
C[C@@H]1NC(=O)c2cc([N+](=O)[O-])cc(I)c2OCC[C@@H](C(=O)NC(CC(=O)O)C(N)=O)NC(=O)[C@H](CC(N)=O)NC1=O (some centres not stated) | - | - | . | - | - | - | . | .
O=C(Nc1cc(=O)[nH]c(=O)[nH]1)c1cccc(C(F)(F)F)c1 | . | . | - | . | - | - | . | .
COc1cccc(OC)c1C(=O)NCCc1ccccc1 | . | . | - | . | . | . | . | .
C=CCN1C(=O)/C(=C\C(C)=C\c2ccccc2)SC1=S | . | . | - | . | - | - | . | .
COc1cc2c(c(OC)c1OC)-c1ccc(NC(=O)c3ccccc3)c(=O)cc1[C@@H](NC(C)=O)CC2 | . | . | - | . | 77.3 | 86.6 | 64.5 | 49.4 | IEC-6 cytotox cf=48.9
COC(=O)C1CC23C=CCN4CCC5(c6ccccc6NC15C2C)C43 (configuration not stated) | . | . | 93.8 | . | 61.9 | 87.6 | 78.6 | 59.2 | IEC-6 cytotox cf=59.2
O=C(NNC(=S)NC(=O)c1ccccc1[N+](=O)[O-])c1ccccc1[N+](=O)[O-] | - | - | - | - | - | - | . | .
CC(=O)Nc1ccc(S(=O)(=O)N(CCO)Cc2ccccc2)cc1 | - | - | - | - | - | - | . | .
CCN(Cc1nc(-c2cccc(C)c2)no1)C(=O)c1ccco1 | . | . | - | . | - | - | . | .
Cc1cccc(N2CCN(C(=O)c3cccc(N4CCCC4=O)c3)C(C)C2)c1 (configuration not stated) | . | . | - | . | 63.7 | 63.2 | 69.0 | 36.2 | IEC-6 cytotox cf=39.7
SMILES | Ba/F3 V617F tox | BaF3 tox | aSyn UTR inh | APP 5UTR inh | KLF5 inh | IEC-6 tox-1 | KLF5 confirm | IEC-6 tox-2 | others
CCCn1c(CN(Cc2ccccc2)Cc2ccccc2)nc2c1c(=O)n(C)c(=O)n2C | - | - | - | - | - | - | . | .
CCOc1ccc(S(=O)(=O)Nc2cc(OC)ccc2OC)cc1 | 80 | 80 | 81 | 93 | 73 | 90 | 83 | 59 | IEC-6 cytotox cf=62
Cc1c(C(=O)O)[nH]c2c1C(=O)CC(c1ccccc1)C2 (configuration not stated) | - | - | - | - | - | - | . | .
C/C(=N\NC(=O)c1c([N+](=O)[O-])c(C)nn1C)c1ccc(NC(=O)C2CCCC2)cc1 | . | . | 81 | . | 65 | 77 | 76 | 54 | IEC-6 cytotox cf=64
CCOc1ccccc1/C=N/NC(=O)c1c(C)nc2ccc(Br)cn12 | . | . | - | . | - | - | . | .
CCOC(=O)c1[nH]c2ccc(Cl)cc2c1NC(=O)c1nonc1C | - | - | - | - | - | - | . | .
Cc1ccc(C)c(OCCC(=O)OCC(=O)c2c(N)n(C)c(=O)n(C)c2=O)c1 | . | . | - | . | . | . | . | .
O=C(N/N=C(\c1ccccc1)c1cccnc1)c1cccc(F)c1 | . | . | 80 | . | 68 | 100 | 84 | 75 | IEC-6 cytotox cf=80
O=C(Nc1ccc(S(=O)(=O)N2CCOCC2)cc1)c1ccc([N+](=O)[O-])o1 | 68 | 66 | - | . | 99 | 67 | - | - | IEC-6 cytotox cf=-
